The results in this text go back to PubChem BioAssay AID652042 (Broad Institute, 2013).

In all, about 1,100 compounds went through this assay and about 350 (32%) were called active. These entries were drawn from the full list. Measured potencies and affinities stand elsewhere. A number with no mark means an inactive call. How the calls were made is not given here.

A short description of the test: viability loss in CEM21 cells – cell-based, CellTiter-Glo luminescence, cherry-picked, cytotoxicity control for viral fusion inhibitor project, dose response (AID 652042). The note with it: CellTiter-Glo ATP luminescence, 24 h; series mostly up to 35 µM.
Turning to `O=C(CCC(=O)N1CCN(S(=O)(=O)c2ccc3ccccc3c2)CC1)Nc1cc(Cl)cc(Cl)c1`, the activity change, negative = cytotoxicity entry was “inactive”.
As to `CCN1CCN(S(=O)(=O)c2ccc(Cl)c(C(=O)Nc3ccccc3N3CCCC3)c2)CC1`, the activity change, negative = cytotoxicity entry is “inactive”.
Consider `CCCCCCc1nc2ccccc2c(=O)n1NC(=O)c1c(O)c2c(n(CC(C)C)c1=O)CCCC2`, for which the activity change, negative = cytotoxicity result was “inactive”.
As to `CC[C@@]12C(=O)N(c3cccc(Br)c3)C(=O)N1[C@H](c1ccc(OC)cc1)[C@@H]1C(=O)N(C(C)(C)C)C(=O)[C@@H]12`, the activity change, negative = cytotoxicity result is “inactive”.
`CN(Cc1ccc(Cl)cc1Cl)C(=O)c1cccc(S(=O)(=O)N2CCN(c3ccccc3)CC2)c1`: the activity change, negative = cytotoxicity result was “inactive”.
Regarding `Cc1ccc(C)c(-n2cc(CNCCCn3cccn3)c(-c3ccccc3)n2)c1`, the activity change, negative = cytotoxicity result is “inactive”.
In the case of `O=C1NCCN(Cc2cccc(Oc3ccccc3)c2)C1CC(=O)N1CCCCC1` (stereo unspecified) it was “inactive”; in that of `Cc1cc(Cl)c(S(=O)(=O)N2CCSCC2)cc1OCC(=O)NC1CCCCC1`, “inactive”.
With `Cc1cc(Cl)c(S(=O)(=O)N2CCCC2)cc1OCC(=O)NC1CCCCC1`, the activity change, negative = cytotoxicity entry is “inactive”.
In the case of `CN(C)CCn1c(=O)n(-c2cccc(Cl)c2)c(=O)c2c3c(sc21)CCCCC3` it was “inactive”; in that of `CCC(C)NS(=O)(=O)c1ccc(S(=O)(=O)N2CCCC3(CCCCC3)C2)cc1` (stereo unspecified), “inactive”; in that of `O=C(COC(=O)c1ncc(Cl)c(Cl)c1Cl)NCc1cccs1`, “inactive”.
For the compound `Cc1nc2ccccc2c2c1CC(C(C)(Cl)Br)O2` (stereo unspecified), the activity change, negative = cytotoxicity result was “inactive”.
To `COc1cc2oc(=O)cc(-c3ccc(-c4ccc(CO)cc4)cc3)c2c(OC)c1OC` belongs “inactive”; to `COc1ccccc1N/C(N)=N/c1nc(CSc2ccc(C)cc2)cc(=O)[nH]1`, “inactive”; to `C=CCN=C1NN=C(c2cc(C)n(CCOC)c2C)CS1`, “inactive”.
`CN1C(=O)c2cc(NS(=O)(=O)c3ccccc3F)ccc2OC[C@@H]2O[C@H](CC(=O)NC3Cc4ccccc4C3)CC[C@@H]21`: the activity change, negative = cytotoxicity result was “inactive”.
As for `Cn1c(C(=O)NCCCN2CCN(c3ccccc3F)CC2)cc2c(=O)[nH]c3ccccc3c21`, the activity change, negative = cytotoxicity result was “inactive”.
Turning to `Cc1cccc(/C=N\Nc2cn[nH]c(=O)c2Cl)c1`, the activity change, negative = cytotoxicity entry is “inactive”.
In the case of `COC(=O)[C@]1(C)N[C@H](CN(C)C(=O)Nc2ccc(Cl)cc2)[C@@H]2C(=O)N(Cc3ccccc3)C(=O)[C@@H]21`, the activity change, negative = cytotoxicity entry was “inactive”.
Turning to `COCCn1nnnc1CN(CCc1ccccc1)Cc1cc2cc(OC)ccc2[nH]c1=O`, the activity change, negative = cytotoxicity entry is “inactive”.
Take `COc1ccc2[nH]c(=O)c(CN(Cc3cccs3)Cc3nnnn3Cc3ccccc3)cc2c1`: the activity change, negative = cytotoxicity result is “inactive”.
For `Cc1cc(NC(=O)CCC(=O)N(C2CC2)C2(C(=O)NC3CCCC3)CCC(C)CC2)no1` (stereo unspecified), the activity change, negative = cytotoxicity entry was “inactive”.
`CCOC(=O)CN1CCCc2nc(C)c(C)cc21`: the activity change, negative = cytotoxicity result was “inactive”.
To `Cn1c(SCc2nc(-c3ccc(Cl)cc3)no2)nnc1-c1cccs1` belongs “inactive”; to `CCNc1ncnc2c1cnn2C1CCCO1` (stereo unspecified), “inactive”.
As for `COc1cc(CNCc2ccc(OC)c3ccccc23)cc(OC)c1OC`, the activity change, negative = cytotoxicity entry was “inactive”.
For `COc1cc(OC)cc(C(=O)N[C@H](C(=O)NCCc2c[nH]c3ccccc23)C(C)C)c1`, the activity change, negative = cytotoxicity result is “inactive”.
In the case of `N#Cc1c(NCc2ccccc2)ccnc1NCc1cccnc1`, the activity change, negative = cytotoxicity result was “inactive”.
With `Cc1nc2ccccc2nc(C)c1=NOCc1cccc(Cl)c1`, the activity change, negative = cytotoxicity entry was “inactive”.
Regarding `COc1ccc(-c2nn(C)c(=O)c3ccccc23)cc1NC(=O)Cn1nc(C)c2ccccc2c1=O`, the activity change, negative = cytotoxicity result was “inactive”.
As to `Cc1ccc(C(=O)Nc2cnc3ccccc3c2)cc1`, the activity change, negative = cytotoxicity entry is “inactive”.
In the case of `COc1ccc(-c2c(C)nn3c(C(F)(F)F)cc(C)nc23)cc1`, the activity change, negative = cytotoxicity result was “inactive”.
Regarding `C=CCNc1nc2c(c(=O)n(C)c(=O)n2C)n1CCCCCC`, the activity change, negative = cytotoxicity result was “inactive”.
In the case of `O=C(CNC(=O)c1cccc(-n2cccc2)c1)Nc1ccccc1Br` it was “inactive”; in that of `CC[C@@]12C(=O)N(c3ccc(OC)cc3)C(=O)N1[C@H](c1ccc(Cl)cc1)[C@@H]1C(=O)N(C3CCCCC3)C(=O)[C@@H]12`, “inactive”.
`Cn1c(-c2ccc(Cl)cc2)ccc(C#N)c1=O`: the activity change, negative = cytotoxicity entry is “inactive”.
To `O=S(=O)(NC1CC1)c1ccc(S(=O)(=O)N2CCCc3ccccc32)cc1` belongs “inactive”; to `CC(C)OP(=O)(Nc1cccc2ccccc12)OC(C)C`, “inactive”; to `Cc1ccc(OCCCCNC(C)c2ccccc2)c(C)c1` (stereo unspecified), 1.82% [at 8 µM].
For `COc1ccccc1CN(C)C(=O)CN1CCN(C(=O)c2cccs2)CC1`, the activity change, negative = cytotoxicity entry was “inactive”.
`O=C(c1ccccc1F)N1CCN(Cc2cccc(Cl)c2)CC1`: the activity change, negative = cytotoxicity result was “inactive”.
In the case of `O=C(CCCC(=O)N(c1ccc2c(c1)OCCO2)C(C(=O)NC1CCCCC1)c1ccc(F)cc1)Nc1ccccn1` (stereo unspecified) it was “inactive”; in that of `Nc1ccn(C2OC(COC(=O)C34CC5CC(CC(C5)C3)C4)C(O)C2O)c(=O)n1` (stereo unspecified), “inactive”; in that of `Nc1ccn([C@@H]2O[C@H](C(=O)NCc3ccc4c(c3)OCO4)[C@@H](O)[C@H]2O)c(=O)n1`, “inactive”.
In the case of `C[C@@]12CC(=O)NC1N(C(=O)c1cccc(C(F)(F)F)c1)C(c1ccccc1O)C2` (stereo partly specified) it was “inactive”; in that of `COc1ccc(CC(=O)Nc2cccc(S(=O)(=O)N3CCCCCC3)c2)cc1OC`, “inactive”; in that of `COc1ccc(NS(=O)(=O)c2cccc(C(=O)NNC(=O)CNC(=O)c3ccc(C)cc3)c2)cc1`, “inactive”.
For `CC1CCCC(C)N1CCCNC(=O)c1nn(C)c2c1CSc1ccccc1-2` (stereo unspecified), the activity change, negative = cytotoxicity result is “inactive”.
On to `Cc1cc(N2CCN(c3nc4ccccc4s3)CC2)n2ncnc2n1`, for which the activity change, negative = cytotoxicity entry was “inactive”.
`Cc1cccc(C)c1NC(=O)CCCSc1nnc(-c2ccc(Cl)cc2)n1-c1ccccc1`: the activity change, negative = cytotoxicity entry was “inactive”.
To `O=C(NCc1ccco1)c1ccc(Cn2c(=O)c3ccccc3n(Cc3cccc(Cl)c3)c2=O)cc1` belongs “inactive”; to `Cc1cc(C(=O)N2CCC(C(=O)O)CC2)c(C(F)(F)F)o1`, “inactive”; to `COc1ccc(-c2cn[nH]c2N)c(OC)c1`, “inactive”.
Regarding `O=C(Nc1ccc(Cl)cc1)Nc1cccc(C(=O)O)c1`, the activity change, negative = cytotoxicity entry is “inactive”.
For the compound `O=C(Nc1cccc(C(F)(F)F)c1)c1ccc(Cn2cc(Br)cn2)o1`, the activity change, negative = cytotoxicity entry is “inactive”.
Regarding `Cc1cc(Nc2cccc(C(F)(F)F)c2)cc(=O)n1-c1cccc(C(F)(F)F)c1`, the activity change, negative = cytotoxicity result was “inactive”.
As to `CCN(C1CCCCC1)S(=O)(=O)c1ccc(S(=O)(=O)N(CC(=O)Nc2ccccc2)C2CC2)cc1`, the activity change, negative = cytotoxicity entry is “inactive”.
In the case of `CCN(CC)S(=O)(=O)c1cccc(S(=O)(=O)c2cccc(S(=O)(=O)N(CC)CC)c2)c1` it was “inactive”.
In the case of `CCN(C[C@H]1N[C@@](CC)(C(=O)OC)[C@H]2C(=O)N(Cc3ccccc3)C(=O)[C@@H]12)S(=O)(=O)c1ccc(C(F)(F)F)cc1` it was “inactive”.
To `CCCCS(=O)(=O)N1CCN(C(=O)C(=O)c2cccc(C(F)(F)F)c2)CC1` belongs “inactive”.
